This excerpt belongs to a sample that is enriched for hits.
Shiga inhibitor: inhibitors of Shiga toxin in Vero cells; Vero cells, Shiga toxin protein synthesis inhibition reporter; inhibition, % at 38.7 µM; actives 9.2% (n = 290,000); AID 2315; in the data active = inhibition mostly above about 28%, no sharp cut-off; inactive = mostly below about 43%; note: 0% is about no effect
Lassa entry inh: Lassa virus entry inhibition. Lassa virus pseudotype entry inhibition, cell reporter. Potency, µM (titrated, usually from 37.9 µM), for inactives: at the highest dose activity change, negative = inhibition, most hits filed as inhibitors. AID 540256. actives 1.2% (n = 300,000); calls by dose curve; tested in HEK293 cells; note: potency is the fitted concentration of half-maximal effect; % is set by controls: 0 for no effect and ±100 for the full control effect; nearly all actives have a fitted effect of over 50% in size
AMA1-RON2 inh: AMA1-RON2 (P. falciparum) interaction inhibition | AlphaScreen AMA1-biotinylated RON2 peptide binding | Potency, µM (series often up to 58.2 µM), for the others: at the top dose activity change, negative = inhibition, most hits filed as inhibitors | actives 0.2% (n = 360,000) | AID 720542; active = well fitted inhibition curve with a large enough effect; inconclusive = small, poorly fitted or top-dose-only effect; inactive = no such curve, though single readings can be large or run the other way;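 note: potency is the fitted concentration of half-maximal effect; 0% = vehicle wells and -100% = peptide control; nearly all actives have a fitted effect of over 45% in size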
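AMA1 (3D7) with his tag at 25 nM final met compounds first, then biotinylated RON2 peptide at 25 nM; detection used donor plus acceptor beads, 10 µg/mL apiece, read by AlphaScreen after 30 min at room temperature.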
MARV entry inh: blocks Marburg virus binding to or entry into cells; Potency, µM (doses to about 37.8 µM), for inactives: at the top dose activity change, negative = inhibition, usual class: inhibitors; actives 1.8% (n = 300,000); Marburg virus pseudotyped entry inhibition, cell reporter; calls by dose curve; tested in HEK293 cells; note: potency is the fitted concentration of half-maximal effect; % is set by controls: 0 for no effect and ±100 for the full control effect
CHX counter: affects cycloheximide protein synthesis inhibition readout, counter-screen; cell reporter, cycloheximide protein synthesis inhibition counterscreen; actives 12% (n = 300,000); max response, %; in the data active = max response mostly above about 13%, no sharp cut-off; inactive = mostly below about 14%; note: read at 38.3 µM for the half of the compounds with a filed dose; 0% is about no effect
The depositor's hits bear a star; ? = inconclusive; · = not tested or not shown; + = active, no number; [ ] = remark or other dose.

SMILES | Shiga inhibitor | Lassa entry inh | AMA1-RON2 inh | MARV entry inh | CHX counter
CCc1ccc(/C=N/NC(=O)c2c[nH]c3ccccc23)s1 | 91* | ? | -1% | 21% | 49*
Cn1cc(-c2nnc(-c3ccccc3)o2)c2ccccc21 | 146* | ? | -19% | -5% | 59*
CC(=O)N1CCc2cc(Br)cc(S(=O)(=O)N3CCN(c4cccc(C(F)(F)F)c4)CC3)c21 | · | ? | · | 12%[46.1 µM] | ·
COc1ccccc1-c1ccc(SCC(=O)NC2CCCC2)nn1 | · | -1% | 9% | -10% | ·
CCC(Oc1ccccc1)C(=O)NC1CCCCCC1 (stereo unspecified) | -7 | · | -4% | · | -1
Cc1ccc(NC(=O)COC(=O)Cc2ccc(Br)cc2)cc1S(=O)(=O)N1CCOCC1 | · | -11%[46.1 µM] | -9% | -3%[46.1 µM] | ·
CCCOc1ccc(-c2cn3ccccc3n2)cc1[N+](=O)[O-] | + | ? | -15% | ? | 134*
C/C=C(\C)c1nnc(NC(=O)c2ccco2)s1 | 56* | ? | 6% | 18% | 15*
O=C(CCS(=O)(=O)c1cc(Br)cc2c1N(C(=O)C1CC1)CC2)Nc1ccc(F)cc1 | · | 12%[46.1 µM] | · | ? | ·
O=C(Nc1ccccc1)OCCOc1ccccc1 | 61* | 8% | 3% | 10% | 32*
Nn1c(CSc2ccccn2)nc2ccccc2c1=O | 83* | 0% | -1% | 14% | 44*
O=C(Nc1ccccc1C(=O)OCc1cc(=O)n2nc(C3CC3)sc2n1)c1cccc(Cl)c1 | · | 11%[46.1 µM] | · | · | ·
CCOC(=O)c1ccc(N=NN(C)C)cc1 | 91* | 7% | 4% | ? | 31*
CCC(C)Nc1nc(OCC(F)(F)F)nc(OCC(F)(F)F)n1 (stereo unspecified) | -11 | -2% | -11% | 10% | -2
O=C1CC(c2ccc3c(c2)OCCO3)Oc2ccc([N+](=O)[O-])cc21 (stereo unspecified) | 88* | · | -6% | · | 46*
S=c1nc(-c2ccccc2)n(-c2ccccc2)[nH]1 | 27 | 22% | 85% | 20% | 15
N/C(=N\NC(=O)c1ccc(Cl)cc1)c1cnccn1 | 48* | 1%[46.1 µM] | 108% | ? | 33*
NC(=O)c1ccc(NC(=S)NCc2ccco2)cc1 | 39 | · | -5% | · | 11*
O=C(COc1ccc2c(-c3ccccc3)cc(=O)oc2c1)NCCCN1CCOCC1 | 23 | · | 2% | · | 12*
Cc1ccsc1C(=O)NCCC(c1ccccc1)c1ccccc1 | -1 | ? | 15% | 13µM* | -3
CCOC(=O)C1=C(c2ccccc2)N=c2s/c(=C\c3cccc(O)c3)c(=O)n2C1c1cccs1 (stereo unspecified) | -8 | 16µM* | -12% | ? | -1
C[C@@H]1O[C@@H](O[C@H]2C[C@@H](O)[C@]3(CO)[C@@H]4C(CC[C@]3(O)C2)[C@@]2(O)CC[C@H]([C@@H]3COC(=O)C3)[C@@]2(C)C[C@H]4O)[C@H](O)[C@H](O)[C@H]1O (stereo partly specified) | · | 2.3µM* | · | 0.82µM* | ·
CCCCn1c(/C=C/c2ccco2)nc2ccccc21 | -3 | 1% | 15% | 11% | 5
S=C(NNc1ccc2ccccc2c1)NC1CCCCC1 | 61* | 19% | 16µM* | ? | 49*
O=C(Nc1ccc2c(c1)OCO2)N1CCN(c2ccc(F)cc2)CC1 | 46 | 17%[46.1 µM] | -17% | ? | 19*
SMILES | Shiga inhibitor | Lassa entry inh | AMA1-RON2 inh | MARV entry inh | CHX counter
COc1ccc(-c2nnc(SCCOc3cccc(C)c3)n2N)cc1 | -5 | ? | 20% | 6% | 2
CC(C)(C)c1ccc(S(=O)(=O)Nc2cccc(C3OCCCO3)c2)cc1 | 10 | ? | 11%[2.32 µM] | ? | -1
COc1ccc(C2=NS(=O)(=O)N(C)C(C(=O)Nc3ccc4c(c3)OCO4)=C2)cc1OC | 11 | · | -9% | · | 20*
O=C(NCc1ccco1)c1cnn2c1N[C@@H](c1ccccc1)C[C@@H]2C(F)(F)F | · | · | · | 0% | ·
O=C(CSc1nnc(-c2ccccc2)o1)c1cccc([N+](=O)[O-])c1 | · | 1%[46.1 µM] | · | 4%[46.1 µM] | ·
COc1cccc(C2/C(=C(/O)c3ccc4c(c3)OCO4)C(=O)C(=O)N2CCN2CCOCC2)c1 (stereo unspecified) | 10 | · | 4% | · | 9.6*
O=C(CN1CCc2ccccc2C1)Nc1ccccc1Cl | -12 | · | 10% | · | -1
COc1cccc(CNc2ccc3c(c2)CCC3)c1 | 153* | 4% | -17% | -4% | 118*
Cn1cc([N+](=O)[O-])c(C(=O)N2CCN(Cc3ccc4c(c3)OCO4)CC2)n1 | 20 | 7%[46.1 µM] | 12% | 23%[46.1 µM] | -1
O=C(/C(=C/O)N=Nc1ccccc1)c1ccc(Cl)cc1 | -4 | ? | -26% | ? | 7
CC(C)c1ccc(NC(=S)Nc2cccc3ccccc23)cc1 | 98* | 12%[46.1 µM] | 48% | 4%[46.1 µM] | 55*
CN(C(=O)COC(=O)C1COc2ccccc2O1)C1(C#N)CCCCC1 (stereo unspecified) | · | · | -3% | · | ·
CCOC(=O)c1c(C)nc2c(c1-c1cc(OC)ccc1OC)C(=O)c1ccccc1-2 | -10 | -7% | -11% | -3% | -1
COc1cccc(/C=N/Nc2c(Cl)cncc2Cl)c1O | 84* | ? | 13% | ? | 32*
CC(NS(=O)(=O)c1ccc2c(c1)oc(=O)n2C)c1ccccc1 (stereo unspecified) | -21 | · | -4% | · | -5
Cc1cc(C(=O)NC2=NCCS2)cs1 | 66* | ? | -9% | -29% | 41*
O=C(CCCCCNC(=O)c1ccccc1)N/N=C/c1ccccc1O | 25 | ? | 97% | 8% | 25*
C=CCN(C(=O)CCc1ccccc1OC)c1nc(-c2ccc(S(C)(=O)=O)cc2)cs1 | 63* | ? | -14% | ? | 39*
O=C(Nc1cc(Cl)cc2c1-c1ccc(Cl)cc1C2O)C(Cl)Cl (stereo unspecified) | · | 13µM* | -13% | ? | ·
CCC1CCCCN1C(=O)CSc1nnc(CNC(=O)c2c(F)cccc2Cl)o1 (stereo unspecified) | 13 | 14%[46.1 µM] | -6% | 18%[46.1 µM] | -3
CC(=O)c1ccc(-c2ccc(C(=O)N3CCCc4ccccc43)o2)cc1 | 142 | ? | ? | ? | 27*
CCc1ccc(NCc2cc3cc4c(cc3n(CC(=O)Nc3ccccc3OC)c2=O)OCCO4)cc1 | · | 0%[46.1 µM] | · | · | ·
Cc1ccc2c(CC(=O)N(Cc3ccc(N(C)C)cc3)Cc3ccco3)coc2c1C | · | ? | · | 5%[46.1 µM] | ·
CC(=O)Nc1ccccc1OCC(O)CS(=O)(=O)c1ccc(C(F)(F)F)cn1 (stereo unspecified) | 24 | · | 5% | · | -1
CCC(=O)c1ccc(OCCSc2ncccn2)cc1 | 88* | ? | -14% | -26% | 53*
SMILES | Shiga inhibitor | Lassa entry inh | AMA1-RON2 inh | MARV entry inh | CHX counter
CCOC(=O)Cc1csc(NC(=O)Nc2cccc(Cl)c2)n1 | 26 | ? | ? | -5%[46.1 µM] | 8.9*
Cc1ccc(CONC(=O)c2ccccc2)cc1 | 67* | ? | 3% | 8%[46.1 µM] | 40*
CC/C(=N\NC(=O)c1ccc(N2CCCC2=O)cc1)c1ccccc1 | 4 | · | 25% | 11%[46.1 µM] | -3
CC(=O)Nc1ccc(SCC(=O)Nc2ccc3c(c2)OCCO3)cc1 | · | -20%[46.1 µM] | -1% | 2%[46.1 µM] | ·
O=C(Nc1nc2cc3c(cc2s1)OCCO3)c1cccc(N2C(=O)CCC2=O)c1 | 36* | · | 28% | · | 21*
COc1ccc(COC(=O)NN=C2C[C@@H](O)[C@@H](O)[C@@H]3[C@H]4C(=O)N(Cc5ccc6c(c5)OCO6)C(=O)[C@@H]4CC[C@H]23)cc1 | · | 0.27µM* | · | 4%[14.2 µM] | ·
CCCC(=O)Nc1cccc(-c2nc3cc(C)c(C)cc3o2)c1 | 84* | -1% | 2% | ? | 39*
COc1ccc(CNC(=O)CN2C(=O)CCCc3ccccc32)cc1 | · | 0%[46.1 µM] | · | · | ·

Assay outcomes deposited in PubChem BioAssay by National Center for Advancing Translational Sciences (NCATS).
